The text below walks through data of ChEMBL document CHEMBL4513146, “CO-ADD screening of Karazin Kharkiv National University (Ukraine) compounds”.

Results with a measured potency or affinity are listed apart.

Assay [1] deals with Klebsiella pneumoniae. The conditions noted are these: Concentration 32 ug.mL-1;; ASSAY_TEST Inhibition of Bacterial Growth; detection method Absorption (OD600); MEDIA CAMHB; plate type 384well; NBS; CORNING #3640; time 18 hr.
Assay [2] has as its system Candida albicans. The conditions noted are these: Concentration 32 ug.mL-1; ASSAY_TEST Inhibition of Fungal Growth; detection method Absorption (OD530).
Assay [3] has as its system Cryptococcus neoformans. As to conditions: Concentration 32 ug.mL-1; ASSAY_TEST Inhibition of Fungal Growth; detection method Resazurin; Absorption (OD600-OD570); plate type 384well; NBS; CORNING #3640. Background: Resazurin is reduced to fluorescent resorufin, in cell work by metabolically active cells.

What is called Inhibition is the change of the read-out against control, counted positive when it falls.

Regarding `Cc1ccc(NC(=O)Cn2c(=O)c3nnc(C)n3c3ccccc32)cc1F`, the Inhibition is listed as 7.95% in assay [1], 2.03% in assay [2] and -16.64% in assay [3].
On to `CCCCc1ccc(NC(=O)Cn2nc3c(SC4CCCCC4)nccn3c2=O)cc1`, for which the Inhibition in assay [1] was 1.99%; in assay [2], 20.8%; in assay [3], -5.76%.
`O=C(Cn1nc2c(N3CCOCC3)nccn2c1=O)NCc1cc(F)cc(F)c1`: the Inhibition was 6.28% in assay [1], 4.54% in assay [2] and -8.22% in assay [3].
The matching figures for `COc1ccc(-c2cc3c4nn(CC(=O)Nc5cccc(C(C)=O)c5)c(=O)n4ccn3n2)cc1`: 3.99%, 4.25% and -13.63%.
As to `O=C(CSc1nc2ccccc2n2cnnc12)Nc1cc(C(F)(F)F)ccc1Cl`, the Inhibition in assay [1] was 4.72%; in assay [2] it was 15.89%; in assay [3] it was -19.78%.
In the same order, the values of `Cc1nnc2ccc(S(=O)(=O)N(Cc3cccc(F)c3)c3ccc4c(c3)OCO4)cn12` are 1.28%, 3.36% and -7.24%.
Take `CCc1ccccc1Sc1nccn2c(=O)n(CC(=O)N3CCN(c4ccccc4F)CC3)nc12`: the Inhibition in assay [1] is on record as 1.78%; in assay [2], 4.04%; in assay [3], -15.46%.
Take `Cc1cc(C)cc(NC(=O)Cn2nc3c4cc(-c5ccc(C)c(C)c5)nn4ccn3c2=O)c1`: the Inhibition in assay [1] is 6.91%; in assay [2] it was 7.8%; in assay [3], -17.96%.
For `CCc1nnc2c(S(=O)(=O)N(Cc3ccccc3C)c3ccc(Cl)cc3)cccn12`, the Inhibition in assay [1] was 3.29%; in assay [2], 6.38%; in assay [3] it was -5.94%.
`COc1cc(OC)c(NC(=O)Cn2nc3c(Sc4cccc(C)c4)nccn3c2=O)cc1Cl`: the Inhibition in assay [1] is 10.68%; in assay [2], 47.09%; in assay [3], -23.34%.
As for `CC(C)c1nnc2c(=O)n(CC(=O)Nc3ccc(C#N)cc3)c3ccccc3n12`, the values for the Inhibition in assay [1], in assay [2] and in assay [3] were 6.44%, 0.24% and -24.39%, respectively.
With `Cc1nnc2ccc(S(=O)(=O)N(Cc3cccc(F)c3)c3cccc(F)c3)cn12`, the Inhibition was 2.6% in assay [1], 1.95% in assay [2] and -8.19% in assay [3].
`CCOC(=O)c1ccc(NC(=O)Cn2nc3ccc(Sc4ccccc4)nn3c2=O)cc1`: the Inhibition is given as 5.75% in assay [1], 4.06% in assay [2] and -9.53% in assay [3].
With `CN(C(=O)Cn1nc2n(Cc3cccs3)c(=O)c3sccc3n2c1=O)c1ccccc1`, the Inhibition was -2.89% in assay [1], 0.01% in assay [2] and -9.21% in assay [3].
In the case of `Cc1cc2nn(CC(=O)Nc3cc(F)cc(F)c3)c(=O)n2c(Nc2ccc(F)c(C)c2)n1`, the Inhibition in assay [1] is 18.09%; in assay [2] it was 3.34%; in assay [3] it was -11.58%.
For the compound `O=c1c2sccc2n2c(=O)n(Cc3c(F)cccc3Cl)nc2n1Cc1cccs1`, the Inhibition in assay [1] is recorded as 11.77%; in assay [2], -0.79%; in assay [3] it was -29.08%.
As to `Cc1ccc(-n2ccn3c(SCC(=O)Nc4ccc5c(c4)OCCO5)nnc3c2=O)cc1C`, the results for the Inhibition in assay [1], in assay [2] and in assay [3] were 9.68%, 0.14% and -6.74%, respectively.
Consider `Cc1nnc2ccc(S(=O)(=O)N(Cc3ccc(F)cc3)c3ccc4c(c3)OCO4)cn12`, for which the Inhibition in assay [1] is 13.79%; in assay [2], 1.73%; in assay [3], -7.24%.
The matching figures for `COc1ccccc1-n1ccn2c(SCC(=O)Nc3ccc(F)cc3F)nnc2c1=O`: 8.27%, 0.36% and -9.49%.
With `CCc1cccc(NC(=O)Cn2nc3c(Sc4ccc(C)cc4C)nccn3c2=O)c1`, the values for the Inhibition in assay [1], in assay [2] and in assay [3] were -3.14%, 5.97% and -23.88%, respectively.
As for `Cc1cc(C)cc(Nc2nc(C)cc3nn(CC(=O)Nc4ccc(F)cc4F)c(=O)n23)c1`, the Inhibition is listed as 15.5% in assay [1], 32.59% in assay [2] and -6.19% in assay [3].
In the case of `COc1cccc(-n2ccn3c(SCc4cc(C)ccc4C)nnc3c2=O)c1`, the Inhibition in assay [1] was 8.78%; in assay [2], 2.61%; in assay [3] it was -5.92%.
For the compound `Cc1cc(C)c(NC(=O)Cn2nc3c(Sc4cccc(F)c4)nccn3c2=O)c(C)c1`, the Inhibition in assay [1] is listed as 9.01%; in assay [2] it was 0.95%; in assay [3], -7.48%.
In the same order, the values of `COc1cccc(Sc2nc3ccccc3n3c(=O)n(CC(=O)Nc4c(C)cc(C)cc4C)nc23)c1` are 4.89%, -0.39% and -17.68%.
Take `Cc1cc2nn(CC(=O)NCc3ccc4c(c3)OCO4)c(=O)n2c(Nc2ccccc2C)n1`: the Inhibition in assay [1] is given as 10.7%; in assay [2], 2.64%; in assay [3] it was -19.18%.
Turning to `Cc1ccc(Oc2nccn3c(=O)n(CC(=O)N4CCN(c5ccccc5F)CC4)nc23)cc1`, the values for the Inhibition in assay [1], in assay [2] and in assay [3] were 13.64%, -0.66% and -23.01%, respectively.
The matching figures for `COc1ccc(NC(=O)Cn2nc3nc(N4CCCCCC4)ccn3c2=O)cc1Cl`: 8.5%, 2.73% and -7.14%.
Regarding `CCc1ccc(N(Cc2cccc(F)c2)S(=O)(=O)c2cccn3c(CC)nnc23)cc1`, the Inhibition is on record as 9.15% in assay [1], 4.6% in assay [2] and -6.35% in assay [3].
As to `Cc1cc(C)cc(NC(=O)Cn2nc3ccc(SC(C)(C)C)nn3c2=O)c1`, the results for the Inhibition in assay [1], in assay [2] and in assay [3] were 7.43%, 7% and -18.29%, respectively.
The matching figures for `CCOc1ccccc1NC(=O)Cn1nc2c(Sc3ccccc3)nccn2c1=O`: 3.54%, -0.33% and -18.53%.
In the same order, the values of `CCCCn1c(=O)c2sccc2n2c(=O)n(CC(=O)N3CCC(Cc4ccccc4)CC3)nc12` are 0.07%, -1.21% and -0.28%.
In the case of `O=c1n(Cc2nc(-c3ccc4c(c3)OCO4)no2)nc2ccc(-c3ccccc3)nn12`, the values for the Inhibition in assay [1], in assay [2] and in assay [3] were -1.48%, 6.34% and -13.29%, respectively.
In the case of `CC(C)c1ccc(N(Cc2ccccc2F)S(=O)(=O)c2cccn3cnnc23)cc1`, the Inhibition in assay [1] is recorded as 6.21%; in assay [2], -0.83%; in assay [3], -6.6%.
For the compound `Cc1ccc(C)c(NC(=O)Cn2nc3c(SCc4ccc(Cl)cc4)nccn3c2=O)c1`, the values for the Inhibition in assay [1], in assay [2] and in assay [3] were 13.13%, 3.07% and -22.73%, respectively.
Take `COc1ccc(-c2nc(CSc3nc4ccccc4n4c(C(C)C)nnc34)c(C)o2)cc1`: the figures for the Inhibition in assay [1], in assay [2] and in assay [3] were 4.67%, 2.32% and -16.11%, respectively.
Regarding `CC(=O)c1cccc(NC(=O)Cn2c(=O)c3nnc(C(C)C)n3c3ccccc32)c1`, the Inhibition is listed as 4.91% in assay [1], 5.31% in assay [2] and -19.11% in assay [3].
For the compound `Cc1ccc(-c2cc3c4nn(CC(=O)NCc5ccc(Cl)cc5)c(=O)n4ccn3n2)cc1C`, the results for the Inhibition in assay [1], in assay [2] and in assay [3] were 7.6%, 2% and -10.6%, respectively.
As to `COc1ccc(NC(=O)Cn2nc3ccc(Sc4ccccc4)nn3c2=O)cc1`, the Inhibition in assay [1] was 3.54%; in assay [2], 3.37%; in assay [3], -9.77%.
As to `O=C(Cn1nc2ccc(SCc3ccc(Cl)cc3)nn2c1=O)Nc1ccc(F)c(F)c1`, the Inhibition in assay [1] was 3.9%; in assay [2], 20.34%; in assay [3], -13.26%.
For the compound `CCOc1ccc(N(Cc2cccc(F)c2)S(=O)(=O)c2ccc3nncn3c2)cc1`, the Inhibition was 6.73% in assay [1], 1.76% in assay [2] and -4.27% in assay [3].
For the compound `O=C(CCc1nnc2c(N3CCCCC3)nc3ccccc3n12)NCc1ccc2c(c1)OCO2`, the figures for the Inhibition in assay [1], in assay [2] and in assay [3] were 14.18%, 10.16% and -25.55%, respectively.
On to `O=C(Cn1nc2nc(Nc3ccc(F)cc3)ccn2c1=O)N1CCOCC1`, for which the results for the Inhibition in assay [1], in assay [2] and in assay [3] were 14.5%, 2.63% and -13.19%, respectively.
For `Cc1nnc2ccc(S(=O)(=O)N(Cc3cc(F)cc(F)c3)c3ccc(F)cc3)cn12`, the Inhibition was 7.75% in assay [1], 0.47% in assay [2] and -6.16% in assay [3].
On to `CCc1nnc2ccc(S(=O)(=O)N(Cc3ccc(OC)cc3)c3cccc(F)c3)cn12`, for which the Inhibition in assay [1] is reported as 4.14%; in assay [2], 4.82%; in assay [3] it was -8.59%.
Consider `CCc1ccc(N(Cc2cccc(OC)c2)S(=O)(=O)c2cccn3c(C)nnc23)cc1`, for which the results for the Inhibition in assay [1], in assay [2] and in assay [3] were -1.7%, -0.37% and -7.84%, respectively.
With `O=c1n(Cc2cccc(C(F)(F)F)c2)nc2c(S(=O)(=O)N3CCCCCC3)cccn12`, the Inhibition is recorded as 7.16% in assay [1], 2.16% in assay [2] and -9.24% in assay [3].
With `Cc1ccc(-n2ccn3c(SC(C)C(=O)Nc4ccc5c(c4)OCCO5)nnc3c2=O)cc1C` (stereo not given), the Inhibition in assay [1] is given as 15.49%; in assay [2], 0.29%; in assay [3], -6.97%.
Consider `CCc1nnc2ccc(S(=O)(=O)N(Cc3ccc(F)cc3)c3ccc(OC)cc3)cn12`, for which the figures for the Inhibition in assay [1], in assay [2] and in assay [3] were 5.94%, -0.37% and -3.5%, respectively.
Turning to `COc1cccc(NC(=O)Cn2nc3ccc(SCc4ccc(Cl)cc4)nn3c2=O)c1`, the values for the Inhibition in assay [1], in assay [2] and in assay [3] were 6.69%, 11.57% and -15.62%, respectively.
In the same order, the values of `O=S(=O)(c1cccn2c(SCc3c(F)cccc3Cl)nnc12)N1CCCC1` are 5.57%, -0.64% and -6.69%.
In the same order, the values of `COC(=O)c1ccc(CN(c2cccc(C)c2)S(=O)(=O)c2cccn3c(C)nnc23)o1` are 9.19%, 2.2% and -7.03%.
In the same order, the values of `COc1cccc(-n2ccn3c(SCc4ccccc4C)nnc3c2=O)c1` are 8.9%, 2.6% and -11.74%.
In the case of `COc1ccc(NC(=O)Cn2nc3c4cc(-c5ccc(OC)cc5)nn4ccn3c2=O)cc1`, the Inhibition in assay [1] was 12.45%; in assay [2], 2.73%; in assay [3], -13.09%.
In the same order, the values of `O=C(Cn1nc2c3cc(-c4ccc(F)cc4)nn3ccn2c1=O)Nc1ccc(Br)cc1` are 2.07%, 14.76% and 4.1%.
Turning to `COc1cccc(C(=O)CSc2nnc3c(=O)n(-c4ccc(F)cc4)ccn23)c1`, the results for the Inhibition in assay [1], in assay [2] and in assay [3] were 7.79%, 2.89% and -4.94%, respectively.
Take `CC(=O)c1ccc(NC(=O)Cn2nc3c(SC4CCCCC4)nccn3c2=O)cc1`: the Inhibition in assay [1] is recorded as 4.71%; in assay [2], 0.5%; in assay [3], -15.4%.
In the case of `Cc1cccc(NC(=O)Cn2nc3c(SCc4ccccc4)nccn3c2=O)c1C`, the figures for the Inhibition in assay [1], in assay [2] and in assay [3] were 5.49%, 0.78% and -13.96%, respectively.
On to `O=S(=O)(c1cccn2cnnc12)N(Cc1ccccc1F)c1ccc(F)c(F)c1`, for which the figures for the Inhibition in assay [1], in assay [2] and in assay [3] were 13.33%, 5.39% and -3.16%, respectively.
For the compound `CCc1nnc2c(SCC(=O)Nc3cccc(C(C)=O)c3)nc3ccccc3n12`, the Inhibition in assay [1] is 17.43%; in assay [2], -0.1%; in assay [3] it was -10.94%.
As for `O=C(Cn1nc2ccc(-c3ccccc3)nn2c1=O)Nc1ccc(F)c(Cl)c1`, the Inhibition in assay [1] is 7.19%; in assay [2], 1.94%; in assay [3] it was -6.93%.
